A selection: hits, their analogues and other compounds. The true share with any hit is near 3%.
EBV LMP1 NFkB = EBV LMP1-driven NF-kappaB luciferase reporter inhibitors, primary screen, cell-based, luminescence, single point. AID 504558, 2011. LMP1-induced NF-kappaB luciferase reporter cells. 0.69% of 350,000 active. inhibition, % at 12.5 µM; in the data active = inhibition above about 41%
KKLEB tox = cytotoxicity in KKLEB CF airway cells, primary screen, cytotoxicity control for CF NF-kB inhibitor project, cell-based, uHTS, fluorescence assay plates | activity change (cytotoxicity), % at 5 µM | 0.36% of 360,000 active | KKLEB CF airway cells viability, ATPlite luminescence, overnight; active compounds read low; cells stimulated with P. aeruginosa culture filtrate | AID 602141, 2011;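 active = corrected activity change at or below -50% at 5 µM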
Peg3 prom inh = Peg3 promoter-driven luciferase inhibitors, primary screen, cell-based, HeLa, luciferase luminescence; HeLa PEG-Prom luciferase reporter, overnight; inhibition, % at 20 µM; 1.7% of 360,000 active;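 active = inhibition of at least 50% at 20 µM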
TRPM1 prom inh = inhibitors of MITF-dependent TRPM1 promoter reporter, primary screen, cell-based, SK-MEL-5, single point, luciferase | 0.83% of 330,000 active | inhibition, % at 12.5 µM | SK-MEL-5 TRPM1 promoter luciferase, 24 h;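 active = mean inhibition across replicates of 60% or more, whatever share of single replicates reaches that level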
HIF-2a block = HIF-2a reporter inhibitors, primary screen, luminescence, 786-0 RCC cells; 786-0 RCC cells HIF-2a reporter, luciferase luminescence, overnight; inhibition, % at 18.8 µM; 0.72% of 360,000 active; AID 624352, 2012;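 active = inhibition of the luminescence signal of 40% or more relative to plate controls, in a single-dose primary screen at 18.75 µM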
CF NFkB inh = inhibitors of PAF-induced NF-kB signaling, primary screen, cell-based, GFP fluorescence, uHTS; KKLEB NF-kB-GFP reporter, GFP fluorescence overnight; inhibition, % at 5 µM; 0.86% of 360,000 active;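 active = at least 50% inhibition at 5 µM, scaled per plate between neutral and stimulator controls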;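 note: PAF is a Pseudomonas aeruginosa culture filtrate used as stimulus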
Each line names hits and unclear results; the compound was inactive in the other large screens.

Cc1ccc([N+](=O)[O-])cc1N=Nc1c(-c2ccc([N+](=O)[O-])cc2)[nH]n(C(N)=S)c1=O	TRPM1 prom inh 63.5
O=C1CSC(=S)N1c1cccc(O)c1	HIF-2a block 48
COc1ccc(-c2nc3ccc(C)cn3c2NCc2ccccc2)cc1SC1CCCCC1	none
Cc1c(NC(=O)c2ccc(C(=O)Nc3c(C)n(C)n(-c4ccccc4)c3=O)cc2)c(=O)n(-c2ccccc2)n1C	none
COc1cc(/C=N/N=C(N)N)ccc1OCc1ccccc1Cl	Peg3 prom inh 102.0
COC(=O)N/N=C/c1ccc(-c2ccc(C)c(Cl)c2)o1	none
COc1ccc(NC(=O)C2(C)CCN2Cc2ccc(OC(F)(F)F)cc2)cc1OC (configuration not stated)	none (no result: EBV LMP1 NFkB, TRPM1 prom inh)
O=C(O)c1c[nH]c2c([N+](=O)[O-])cccc2c1=O	none
COc1ccccc1C(=O)NC(=O)CSc1nnc(N)s1	EBV LMP1 NFkB 41.6
Cc1ccc(S(=O)(=O)ON2C(=O)c3cccc4cccc(c34)C2=O)cc1	none
O=C1O[C@@H](c2ccccc2)C[C@@H](O)C(=O)CCc2ccccc21	none (no result: EBV LMP1 NFkB, KKLEB tox, Peg3 prom inh, TRPM1 prom inh, CF NFkB inh)
COc1ccc(N2CCCC2)c(NC(=O)c2ccc([N+](=O)[O-])o2)c1	Peg3 prom inh 53.0
COc1ccccc1-c1noc2c1C(=O)N(Cc1cn(-c3ccccc3OC)nn1)CC2	none (no result: EBV LMP1 NFkB, KKLEB tox, Peg3 prom inh, TRPM1 prom inh, CF NFkB inh)
O=C(Nc1ccccc1O)c1ccc2c(c1)C(=O)N(Cc1ccco1)C2=O	Peg3 prom inh 63.6
CCc1ccc(CNC(=O)C2CCN(S(=O)(=O)N3CCCCC3)CC2)cc1	none (no result: TRPM1 prom inh)
Cc1ccccc1C(=O)Nc1c(C(=O)N2CCCC2)cnn1-c1ccccc1	none
Nc1cc(Nc2ccccc2)ccn1	none
Cc1ccc2sc(N(CCCN(C)C)C(=O)c3ccc(Br)s3)nc2c1C	Peg3 prom inh 62
Cc1ccc(-c2cnc3cccnn23)cc1F	none (no result: EBV LMP1 NFkB, TRPM1 prom inh)
CNc1nc(-c2ccc3c(c2)CCN3C(=O)CC(C)(C)C)c(C)s1	none (no result: TRPM1 prom inh)
COc1cc(OC)c2c(-c3ccccc3)cc(=O)oc2c1C(CCN1CCCCC1)c1ccc(N(C)C)cc1 (configuration not stated)	Peg3 prom inh 65
O=C(Nc1cccnc1)c1ccc([N+](=O)[O-])s1	TRPM1 prom inh 75.1
COc1cccc(N2CCN(c3ncnc4c3[nH]c3ccc(F)cc34)CC2C)c1 (configuration not stated)	EBV LMP1 NFkB 69.9, Peg3 prom inh 114.0, TRPM1 prom inh 80.4, CF NFkB inh 87.7
O/N=C/c1cc(Cl)ccc1OCc1ccccc1Cl	none
CSc1nc(-c2ccc(C)cc2)nc(C(Cl)Cl)n1	EBV LMP1 NFkB 60.5, Peg3 prom inh 101.8, TRPM1 prom inh 77.3
O=C1NC[C@H](CCCCN2CCN(CC3CCCCC3)C(=O)C2=O)N(CCc2ccccc2)C1=O	none (no result: EBV LMP1 NFkB, KKLEB tox, Peg3 prom inh, TRPM1 prom inh, CF NFkB inh)
O=C(Nc1cccc(NC(=O)c2cccnc2)c1)c1ccccc1	none
CN(CC1COc2ccccc2O1)C(=O)CCNS(=O)(=O)c1ccc(F)c(Cl)c1 (configuration not stated)	none (no result: TRPM1 prom inh)
CCC(C)Sc1cc(-c2nc3cc(C)ccn3c2NC2CCCCC2)ccc1OC (configuration not stated)	none
O=C(NCCc1ccc2c(c1)OCO2)Oc1ccccc1	none (no result: EBV LMP1 NFkB, KKLEB tox, Peg3 prom inh, TRPM1 prom inh, CF NFkB inh)
O=C(N/N=C/c1cc(Cl)ccc1O)C(=O)Nc1ccccc1OC(F)(F)C(F)F	Peg3 prom inh 60.0, TRPM1 prom inh 65.5
